# High-throughput results (PubChem)
# mut p53 react: restores mutant p53 pathway signaling in SW480 cells | 1.5% of 28,000 active | activation, % at 9.98 µM | SW480 PUMA-promoter luciferase, p53 mutant reactivation; in the data active = activation above about 52%
# ID4 binder: binders of human ID4 protein; P47928; small molecule microarray, Flag-ID4 binding, fluorescence F/B; calls only; 1.2% of 31,000 active; AID 624137; call rule not given here;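 note: a binder raises fluorescence above local background on the spot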
# Target sequence (P47928 whole entry, looked up): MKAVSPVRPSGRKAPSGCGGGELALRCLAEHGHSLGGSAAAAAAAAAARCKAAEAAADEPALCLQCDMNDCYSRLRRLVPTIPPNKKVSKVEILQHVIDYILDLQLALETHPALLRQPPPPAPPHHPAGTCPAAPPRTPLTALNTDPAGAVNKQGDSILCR
# STK33 kin inh: blocks human STK33 kinase activity | Q9BYT3 | ADP-Glo luminescence, MBP substrate | inhibition, % at 12.5 µM | 0.44% of 27,000 active | AID 2322; in the data active = inhibition above about 20%
# A number is an active result; n = inactive; u = inconclusive; x = no result given; + = active, no number. Hits are enriched below; roughly 2.1% of the tested compounds scored in any of these assays.
SMILES,mut p53 react,ID4 binder,STK33 kin inh
CS(=O)(=O)Nc1ccc(S(=O)(=O)NCC2CCCO2)cc1 (stereo not drawn),n,n,n
O=C(NCCN1CCOCC1)c1ccc(Cl)c(S(=O)(=O)N2CCOCC2)c1,n,+,n
COc1ccc(OCC(=O)Nc2cc(OC)c(Cl)cc2OC)cc1,82,n,n
OCCN(CCO)c1nc(-c2ccccc2)nc2sc(-c3ccccc3)cc12,n,n,n
C[C@@H]1CN([C@H](C)CO)C(=O)c2cc(C3=CCCC3)cnc2O[C@H]1CN(C)C(=O)Cc1ccncc1,n,+,x
CS(=O)(=O)N1CCN(C(=S)NCc2ccco2)CC1,n,n,n
OCCCNc1ncnc2oc(-c3ccccc3)c(-c3ccccc3)c12,n,n,32
COC(=O)CSc1nc(-c2cccc(C)c2)nc2c1CCCC2,n,n,n
Cc1c(Br)c([N+](=O)[O-])nn1CC(=O)Nc1cccnc1,n,n,n
CCC(=O)N(C)C[C@H]1Oc2ncc(C#Cc3ccncc3)cc2C(=O)N([C@H](C)CO)C[C@H]1C,n,n,x
O=C(CN1CCN(C2CCCC2)CC1)Nc1ccc([N+](=O)[O-])cc1C(=O)Nc1ccccc1F,n,n,n
COc1ccc(OC)c(NC(=O)CSc2nc3sc4c(c3c(=O)n2-c2ccccc2)CCCC4)c1,n,n,n
COc1cccc(NC(=O)N(C)C[C@@H]2Oc3ncc(/C=C/c4ccccc4)cc3C(=O)N([C@H](C)CO)C[C@@H]2C)c1,n,+,x
CC1(C)C=Cc2cc3ccc(=O)oc3cc2O1,58.4,x,x
CCn1c(SCC(=O)Nc2ccc(C)c(C)c2)nnc1-c1ccncc1,n,n,n
COc1ccc2[nH]c(C(=O)O)c(CCC(=O)O)c2c1,n,n,n
CCCn1c2ccccc2c2nnc(SCCC(=O)O)nc21,n,n,n
COC(=O)c1ccc(COc2ccc3c(C)cc(=O)oc3c2)o1,63,n,n
COc1ccc(N2C(=O)CC(SCC(=O)Nc3ccc(Cl)c(Cl)c3)C2=O)cc1 (stereo not drawn),n,n,n
COc1ccc(NC(=O)CSc2ccccn2)c([N+](=O)[O-])c1,62,n,n
CC(=O)N(Cc1ccc(C(C)C)cc1)c1ccc2oc(-c3ccccc3)nc2c1,n,n,x
CC[C@H](CO)Nc1nc(NCc2ccccc2)c2ncn(C(C)C)c2n1,119,n,n
CC1(C)N=C(NC(=O)NC(=O)c2ccccc2Cl)N(c2ccccc2)O1,x,x,n
CC(O)c1nc2ccccc2n1CCCOc1ccc(Cl)cc1 (stereo not drawn),n,n,n
COc1ccc(C(=O)Nc2ccc(C(=O)OCc3cccc([N+](=O)[O-])c3)cc2)cc1,n,n,n
SMILES,mut p53 react,ID4 binder,STK33 kin inh
C[C@H]1CN([C@@H](C)CO)C(=O)c2cc(-c3cccc(F)c3)cnc2O[C@H]1CN(C)C(=O)Nc1cc(F)ccc1F,n,+,x
C[C@@H]1CN([C@@H](C)CO)C(=O)c2cc(C#Cc3cccnc3)cnc2O[C@@H]1CN(C)Cc1ccncc1,n,+,x
CC/C=C\C=C1\C(=O)C=CC1CCCCCCCC(=O)O (stereo not drawn),x,x,n
COC(=O)c1ccccc1NC(=O)CN(C)S(=O)(=O)c1ccc(F)cc1,n,n,u
c1ccc(CCn2c3ccccc3c3nnc(SCc4ccc5nonc5c4)nc32)cc1,61,n,n
C=CCNC(=O)[C@@H]1[C@H]2C(=O)O[C@H](c3ccccc3)[C@H](c3ccccc3)N2[C@H](c2ccccc2OCCO)[C@@]12C(=O)Nc1ccc(C#CCCO)cc12,x,x,n
Cc1cccc(NC(=O)CSc2nc(-c3ccccc3)c(-c3ccccc3)[nH]2)c1C,n,n,n
Cc1ccc(N(CC(=O)Nc2c(C)n(C)n(-c3ccccc3)c2=O)S(C)(=O)=O)cc1Cl,n,+,n
O=C(NCc1ccccn1)C(=O)Nc1ccc(Cl)c(Cl)c1,58,n,n
C[C@H](CO)N1C[C@H](C)[C@H](CN(C)C(=O)Nc2ccccc2)Oc2ncc(/C=C/c3ccccc3)cc2C1=O,n,+,n
CCc1ccccc1OCC(=O)Nc1cc(OC)ccc1OC,93.2,n,n
COc1cc(OC)cc(C(=O)NCc2nc(-c3ccccc3)no2)c1,n,n,n
Cc1ccc(C(=O)NC(=O)CSc2nnnn2-c2ccccc2)cc1,n,n,n
COC(=O)c1cccc(NC(=O)COc2ccc(I)cc2)c1,n,n,n
Cc1ccnc(NC(c2cccc(Cl)c2)c2ccc3ccc(C)nc3c2O)c1 (stereo not drawn),n,n,n
O=C(c1ccco1)n1nc(-c2ccc(Cl)cc2)nc1NCc1ccco1,n,n,n
O=C(O)COc1ccc(NC(=O)c2ccc(NC(=O)c3ccco3)cc2)cc1,n,+,n
C[C@H]1CC[C@@H]2[C@@H](C(=O)c3c(O)c([C@]4(O)CC[C@@H](O)[C@H]5O[C@H]54)cn(O)c3=O)[C@@H](C)C=C[C@H]2C1,x,x,n
COc1ccc(S(=O)(=O)N(C)CC(=O)Nc2ccc(C(N)=O)cc2)cc1C,n,n,n
COc1ccc(C(=O)CCC(=O)Nc2ccc(C(=O)O)cc2)c(OC)c1,n,n,n
C=C1C(=O)OC2CC(C)C3(/C=C/C(C)=O)OC3CC12 (stereo not drawn),x,n,n
COc1ccc(NC(=O)NCc2ccccn2)cc1OC,n,n,n
COc1cc(C2CC(=O)c3c(O)cc(O)cc3O2)ccc1O (stereo not drawn),n,n,n
Cn1c(SCc2nc(-c3cccs3)no2)nnc1-c1ccco1,n,+,n
COC(=O)c1ccccc1NC(=O)c1ccc(NC(=O)C(C)Oc2ccc(Cl)cc2C)cc1 (stereo not drawn),n,n,n
SMILES,mut p53 react,ID4 binder,STK33 kin inh
CCCC(=O)Nc1ccc2c(c1)OC[C@@H](C)N(CCc1ccccc1)C[C@@H](C)[C@H](OC)CN(C)C2=O,x,n,x
Nc1ncnc2c1c(I)cn2C1OC(CO)C(O)C1O (stereo not drawn),n,n,53.3
CCCCn1cc(C2CC(=O)N(c3ccc(Br)cc3)C2=O)c2ccccc21 (stereo not drawn),n,n,x
COC(=O)C1=C(C)N(C)C(=O)NC1c1ccc(OC)c(Br)c1 (stereo not drawn),x,x,n
CN(Cc1ccccc1)CC1CC(c2ccccc2)OC(c2ccc(NC(=O)CCCCCCC(=O)O)cc2)O1 (stereo not drawn),x,+,x
O=C(/C=C/c1ccccc1)CC(O)CCc1ccccc1 (stereo not drawn),n,n,n
Cc1csc(Nc2ccc(F)c(Cl)c2)[n+]1C(C)C,x,x,n
C[C@@H]1CC(=O)c2c(ccc3c2C(=O)c2cccc(O)c2C3=O)C1,x,n,n
C[C@@H]1CN([C@@H](C)CO)C(=O)c2cc(C#Cc3ccncc3)cnc2O[C@H]1CN(C)C(=O)CN(C)C,n,+,x
C[C@@H]1CN([C@@H](C)CO)C(=O)c2cc(-c3ccccc3)cnc2O[C@H]1CN(C)C(=O)c1cccc(F)c1,x,n,x
